Compounds with a hit are over-represented: about 12% of the library has one in this group of screens.
Shiga inhibitor: Shiga toxin inhibition. Vero cells, Shiga toxin protein synthesis inhibition reporter. 290,000 compounds, 9.2% hits. inhibition, % at 38.7 µM. AID 2315; in the data active means inhibition mostly above about 28%, no sharp cut-off; inactive means mostly below about 43%; further: 0% is about no effect
Sm TGR inh: blocks Schistosoma mansoni thioredoxin glutathione reductase; 360,000 compounds, 3% hits; Potency, µM (highest dose often 114 µM), inactives show top-dose activity change, negative = inhibition, most hits filed as inhibitors; Q962Y6; purified TGR, DTNB reduction, TNB absorbance 405 nm; active means well fitted inhibition curve with a large enough effect; inconclusive means small, poorly fitted or top-dose-only effect; inactive means no such curve, though single readings can be large or run the other way; further: potency means the concentration at half of the fitted maximal effect; on the % scale 0 is the no-effect control and ±100 the full control effect; nearly all actives have a fitted effect of over 60% in size
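TGR 20 nM + NADPH 100 uM (dispensed conc.), cpd preinc 15 min RT; start with NADPH (500 uM addition) then DTNB (15 mM addition). Kinetic TNB absorbance, 405 nm filter. Four-parameter Hill fit across titration.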
FMDV antiviral: antivirals against foot and mouth disease virus | FMDV antiviral cell-based qHTS | Potency, µM (titrated, usually from 57.9 µM), without a hit: at the top dose activity change, negative = inhibition, hits mostly inhibitors | 410,000 compounds, 1.2% hits; calls by dose curve; tested in HEK293T cells; further: read-out not given here; potency means the concentration at half of the fitted maximal effect; on the % scale 0 is the no-effect control and ±100 the full control effect; nearly all actives have a fitted effect of over 45% in size
CHX counter: affects cycloheximide protein synthesis inhibition readout, counter-screen; cell reporter, cycloheximide protein synthesis inhibition counterscreen; max response, %; 300,000 compounds, 12% hits; AID 2314; in the data active means max response mostly above about 13%, no sharp cut-off; inactive means mostly below about 14%; further: read at 38.3 µM for the half of the compounds with a filed dose; 0% is about no effect
Active calls of the source: *; ? = inconclusive; nt = not tested or not shown.

SMILES | Shiga inhibitor | Sm TGR inh | FMDV antiviral | CHX counter
CC(C)(C)c1ccc(/C=N/NC(=S)NC2CCCCC2)cc1 | 47* | 3% | 0% | 14
O=C(COc1ccc(Cl)cc1Cl)NNC(=S)NCc1ccco1 | 22 | -3% | -1% | 17*
CC(=O)NC(Cc1cc(C)ccc1C)C(=O)N1CCN(C(=O)c2ccc(Br)cc2)CC1 (stereo not given) | -19 | nt | -4% | -6
COc1cccc(N2CCN(c3ncc4c(n3)CCN(Cc3ccc(Br)cc3)C4)CC2)c1 | nt | 3% | ? | nt
O=C(COC(=O)Cc1c(Cl)cccc1Cl)NCc1ccco1 | nt | nt | 7% | nt
O=C(Nc1ccccc1C(F)(F)F)C(O)(c1ccccc1)C1CCCCC1 (stereo not given) | nt | 4µM* | -24% | nt
CCC1CCCCN1C(=O)Cn1c(=O)n(CC2CCC(C(=O)NC)CC2)c(=O)c2sccc21 (stereo not given) | nt | 1% | -24% | nt
O=C(O)c1ccc2cccnc2n1 | 44 | 32µM* | -9% | 8
COc1cccc(CCNc2ncnc3sc(C(=O)N4CCOCC4)c(C)c23)c1 | nt | nt | -8% | nt
O=C(c1ccc(F)cc1F)N1CCCC(c2nc(-c3ccc(F)cc3)no2)C1 (stereo not given) | 14 | 0% | -36% | 17*
CC(=O)Nc1nc(-c2cccs2)cs1 | 40 | -7% | 42% | 23*
O=C(c1ccccc1)c1c[nH]cc1-c1ccccc1 | 7 | 3% | -13% | -1
NC(N)=NCCC[C@@H](N)C(=O)NCC(=O)N[C@@H](CC(=O)O)C(=O)N[C@@H](Cc1c[nH]c2ccccc12)C(=O)O | -14 | nt | nt | -7
O=C(CSc1nnc(-c2ccncc2)o1)Nc1ccccc1C(F)(F)F | -8 | -1% | -7% | -1
O=c1[nH]c2ccccc2c2cn(-c3ccccc3)nc12 | 61* | 4% | 22% | 18*
CCc1ccc(NC(=O)Cn2c(=O)n(CCCCC(=O)NCCc3ccccc3)c(=O)c3ccccc32)cc1 | nt | 3% | -5% | nt
COCCCNC(=O)c1[nH]c2cc(OC)ccc2c1Sc1ccc(C)cc1 | nt | 4% | 0% | nt
Cc1ccc2c(C)c(C(=O)N(C)C(C)c3ccon3)oc2c1C (stereo not given) | 83* | ? | 4% | 59*
CCCN(CCC)C(=O)Cn1c(SCc2cccc(C(F)(F)F)c2)nc2cccnc21 | nt | -2% | -24% | nt
Cc1cc(C)n2nc(C(=O)Nc3ccc4c(c3)OCO4)nc2n1 | 61* | 1% | 5% | 32*
CC(C)c1ccc(C(=O)CSc2ncn[nH]2)cc1 | 81* | -10% | 40% | 31*
COc1ccc(C(=O)NCC(c2ccc(N(C)C)cc2)N2CCCC2)c(OC)c1 (stereo not given) | nt | -7% | -15% | nt
O=C(Cc1ccccc1)NC(=S)Nc1ccc2oc(-c3ccccc3F)nc2c1 | 50* | 1% | 32% | 29
COc1ccc(-c2ccnc(-n3ncc(C(=O)NC(C)(C)CO)c3C3CC3)n2)cc1F | nt | nt | 43% | nt
Cc1ccc(C)c(N2CCN(C(=O)CCS(=O)(=O)c3cccc4nonc34)CC2)c1 | 1 | 35µM* | -20% | -2
SMILES | Shiga inhibitor | Sm TGR inh | FMDV antiviral | CHX counter
Cc1ccc(C)c(N2CCN(C(=O)Nc3ccc4c(c3)N(C)C(=O)CS4)CC2)c1 | 7 | 12% | 16µM* | -2
CC[C@H](CC[C@@H](C)[C@H]1CC[C@H]2[C@@H]3CC=C4C[C@@H](O)CC[C@]4(C)[C@H]3CC[C@]12C)C(C)C | nt | nt | -10% | nt
Cc1cc(C)cc(Oc2nc3c(c(=O)n(C)c(=O)n3C)n2Cc2ccc(F)cc2)c1 | nt | -7% | -24% | nt
CC(C)(C)c1ccc(-c2nc(C#N)c(NCc3cccnc3)o2)cc1 | 23 | 0% | 2% | 32*
CCCCc1ccc(NC(=O)CC(C)C)cc1 | 66* | nt | 74% | 29*
Cc1ccc(C)c(NC(=O)CSc2nc3nccnc3c(=O)n2CCc2c[nH]c3ccccc23)c1 | nt | 2% | -9% | nt
CCC1CN(CC(=O)NC(C)c2cn(C)nc2C)Cc2cc(OC)ccc2O1 (stereo not given) | nt | nt | -8% | nt
O=C(NC(C(=O)c1ccccc1)N1CCOCC1)c1ccccc1 (stereo not given) | 31 | -25% | 9% | 16*
O=C(c1ccc([N+](=O)[O-])o1)N(Cc1nnc(-c2ccccc2Cl)o1)C1CC1 | nt | 50µM* | 8% | nt
COc1ccc(N2C(=O)CS(=O)C(c3ccccc3)C2=O)cc1 (stereo not given) | 14 | nt | 37% | -1
Cc1cc(Nc2ccc(Cl)cc2)nc(N)n1 | 63* | -30% | 47% | 68*
Cc1ccc(S(=O)(=O)N2CCCc3cc(NS(=O)(=O)c4cc(F)ccc4F)ccc32)cc1 | nt | 6% | -30% | nt
COC(=O)CN1C(C(=O)c2ccccc2)=C(OC(=O)c2ccc(C)cc2)c2ccccc2S1(=O)=O | nt | -7% | -27% | nt
Cc1cccc(CCNC(=O)c2cc3c(=O)n(C)c4ccccc4c3n2C)c1 | nt | 7% | ? | nt
Cc1cccc(-n2c(C)cc(C=C3C(=O)c4ccccc4C3=O)c2C)c1 | 41 | 2% | nt | 21*
CCCCSc1nc(C)c(C(C)=O)cc1C#N | 79* | 0% | -24% | 32*
COc1ccc(Nc2nnc(-c3ccc(C)c(S(=O)(=O)N4CCOCC4)c3)c3ccccc23)cc1 | nt | 4% | 5% | nt
COc1ccc(-c2nc3cc(F)ccc3cc2CN(C(=O)c2ccc3c(c2)OCO3)C2CC2)cc1 | nt | nt | -9% | nt
COc1ccc(OC)c(CCNc2nc3cc(OC)c(OC)cc3c3nc(-c4cccnc4)nn23)c1 | nt | -2% | -10% | nt
COc1cccc(NC(=O)c2ccc(NC(=O)C(C)(C)C)cc2)c1 | 56* | -6% | -28% | 54*
Cc1ccccc1OCCNC(=O)c1ccco1 | 97* | -6% | 12% | 36*
CCOC(=O)C(=CNc1nc2ccc(C(=O)OCC)cc2s1)C(=O)OCC | 3 | 8% | -12% | 1
O=C(c1cc(-c2cccc(O)c2)on1)N1CCOCC1 | 23* | -21% | -22% | 13*
Cc1csc2c(N3CCN(C(=O)Nc4ccccc4)CC3)ncnc12 | 12 | 9% | 22µM* | 10
Cc1occc1C(=O)NCc1ccc2c(c1)OCO2 | -7 | -15% | 15% | 3
SMILES | Shiga inhibitor | Sm TGR inh | FMDV antiviral | CHX counter
Cc1nn(-c2ccccc2Cl)c(Cl)c1/C=N/Nc1nc2ccccc2s1 | 170* | -1% | 0.0009µM* | 104*
Cc1cccc(CNC(=O)CCCn2c(=O)c3cccn3c3ccc(F)cc32)c1 | nt | 0% | -22% | nt
Cc1ccc(S(=O)(=O)c2nc(-c3cccs3)oc2SC(C)c2ccccc2)cc1 (stereo not given) | nt | -1% | 13% | nt
COc1ccc(-n2c(=O)c(-c3ccc(F)c(F)c3)nc3cncnc32)cc1 | nt | nt | -12% | nt
O=C1c2ccccc2C(=O)c2c([N+](=O)[O-])ccc(O)c21 | 28 | -17% | ? | 8
O=C(N/N=C/c1cccnc1)c1cccc(NC(=O)c2cccc(Br)c2)c1 | 11 | 0% | 3% | 14
Cc1ccc(-c2nc(-c3ccccc3)no2)cc1 | 64* | -24% | 11µM* | 38*
Cc1ccc(NC(=O)c2ccc([N+](=O)[O-])o2)cc1S(=O)(=O)N1CCOCC1 | 28 | 14µM* | -25% | 32
CCOC(=O)c1c(Oc2ccc(C(=O)OC)cc2)nnc(-c2ccccc2)c1-c1ccccc1 | nt | 3% | ? | nt
COc1ccccc1Nc1nn2c(=O)c3ccc(C(=O)NC4CCC(C)CC4)cc3nc2s1 (stereo not given) | nt | 1% | -15% | nt
Cc1coc2cc3oc(=O)c(CCC(=O)NCCCN4CCOCC4)c(C)c3cc12 | 4 | -19% | -11% | -1
O=C(COC(=O)Cc1c[nH]c2ccccc12)Nc1ccccc1 | -8 | 1% | 0% | -1
COc1ccc(NC(=O)CN2CCCN(S(=O)(=O)c3ccc(Br)cc3)CC2)c(OC)c1 | nt | -2% | ? | nt
CC(C)(C)OC(=O)N1CCC(c2c(C(=O)N3CCN(c4ccccc4)CC3)cnn2-c2ccccc2)CC1 | nt | 2% | -5% | nt

Assay outcomes: PubChem, National Center for Advancing Translational Sciences (NCATS)
